Results published in article PMC10163288.
A selection follows. How many sequences the whole screen found active is unknown.

B1: il10ra_site1_normal_mot_HHH_b2_02537_000000065_0001_1_20_H_._HHH_b1_07925_0001_0000100001_0000001_0 (protein)
chain: SSSSTDEVFEFTRRVIEEASELFRNGNPEEAERVLEEAREYLEELGDELALRSVEHLLRAISSSS
B2: il10ra_site1_sap_19_mot_HHH_b1_05214_000000232_0001_38_57_H_._HHH_b2_00758_0001_0000400024_0000001_0_0001 (protein)
chain: SSSSDIRELYELSREAVELRHEGNPEEAEKVVEEAEELARELNNRVLLAVIEWLREAIETSSSSS
B3: il10ra_site1_sap_16_mot_HHH_b1_06789_af2_000000041_0001_1_20_H_._HHH_b2_05269_af2_0001_0000200010_0000002_0_0001 (protein)
chain: SSSSDVEEELRELLKELEELVEEGDEEKFLRVAMEALHLAFQARDEEVLQLLWELAKELASSSSS
B4: il10ra_site1_normal_mot_HHH_b2_02693_af2_000000213_0001_19_35_H_._HHH_b2_04275_0001_0000300016_0000001_0_af2pred_0001 (protein)
chain: SSSSSSEESEELLEQLEEALRRGDEELIARLVLEIARLAEELNDKELVEELLRLLVEHQSSSSSS
B5: il10ra_site1_normal_mot_8756ee2cf497b5429c717dfc0c0bcfd6_0001_000000186_0001_1_13_H_._HHH_b2_00624_0001_0000300028_0000001_0_af2pred_0001 (protein)
chain: SSSSSEEAEELYRLLREAAELHWEGNPEEARELLEEAEELAKEAGNLNALAVIRFLLEVAGSSSS
B6: il10ra_site1_normal_mot_HHH_b2_00943_af2_000000149_0001_1_17_H_._d3c612d18aab0e0945b39b51a1e20ad4_0001_1_af2_0001_0000500040_0000001_0_af2pred_0001 (protein)
chain: SAEEVLQRQVERDPDDASALHLLLLVLAAKEGDPELVQLLRRANELSREGNPEEAREILQEAIER
B7: il10ra_site1_sap_27_mot_104c758fc23488854646035ccb2100c6_0001_000000282_0001_15_29_H_._5a9d7fc92c57439179869c3e1d567c11_0001_0001_0000100005_0000001_0_0001_af2p … (protein)
chain: SSSSSPLEKKLEATTKYLKFCLSHNDLEGIKSGLIALKQLGDESGNEEAKKVAAEVEEKLKSSSS
B8: il10ra_site1_normal_mot_HHH_b1_01779_000000096_0001_43_57_H_._HHH_b2_08219_0001_0000100005_0000001_0_af2pred_0001 (protein)
chain: SSSSNKEEAERSVRLLLELAKRLEDPERARAALRDARRTAEYVNDPELEELVEEVEREVLSSSSS
B9: il10ra_site1_sap_19_mot_HHH_b2_02053_af2_000000006_0001_3_19_H_._HHH_b1_07370_0001_0000100001_0000002_0_0001 (protein)
chain: SSSSSDEEVEELLKEAEELAEEGNPEEAAKVLLEAVRLAIQAGDEEALQKVWEVVKELAKSSSSS
B10: il10ra_site1_sap_23_mot_HHH_b2_03708_000000000_0001_1_18_H_._HHH_b1_08343_0001_0000300038_0000001_0_0001 (protein)
chain: SSSSDLEKEIFHLLIEAYHLLQRGDEEEARELLEEAKELAEELNDPALLRAVEVLLAKLDSSSSS
B11: il10ra_site1_sap_14_mot_HHH_b2_05343_000000235_0001_19_35_H_._HHH_b2_05666_0001_0000600037_0000001_0_0001 (protein)
chain: SSSSDQEFYKAVEEAIEKAIKLEKNGNPEEAERLLEEILEKAEELGNWAARWSIRHLLELLSSSS
B12: il10ra_site1_sap_19_mot_HHH_b2_05984_000000071_0001_38_52_H_._919c246ba0fc10ef4578bdc7f1052ff8_0001_0001_0000100004_0000001_0_0001 (protein)
chain: NELEEELEELVERGDEEKVAELAVKVAKEKGSFSPEQLEALRRFIEALFRDNKKVAEHLARLVID
B13: il10ra_site1_normal_mot_HHH_b2_07579_000000275_0001_1_19_H_._HHH_b1_01139_af2_0001_0000300023_0000001_0_af2pred_0001 (protein)
chain: SSSSSEEKRKVLELLRKALEIEDKEEAEKVVEEAVRLAEELNDPLAAKLAEMLLEQLEKGSSSSS
B14: il10ra_site1_sap_25_mot_HHH_b2_07388_000000275_0001_18_35_H_._7abaf38a3307e851c9e6880adce6b300_0001_1_0001_0000100003_0000001_0_0001_af2pred_0001 (protein)
chain: SSSSDEEEEEVEKLLEELEKLLERGDREEVFRLFREAARIIAELRDEEAFRRLQELLKRLFSSSS
B15: il10ra_site1_normal_mot_HHH_b2_00345_af2_000000013_0001_42_56_H_._HHH_b2_01857_0001_0000400035_0000002_0 (protein)
chain: SSSSSDEEEEEVEELLEEAKHIEDHEKRIEILLEATHLALRAQDPELVQLVWEVFHRLIRSSSSS
B16: il10ra_site1_normal_mot_HHH_b1_02062_000000185_0001_1_20_H_._HHH_b1_08089_0001_0000100003_0000001_0_af2pred_0001 (protein)
chain: SSSSDVEERVEELFEEVEELLRQGDVEEAFKVSREMIELASENQDDEAAELAREASRLFARSSSS
B17: il10ra_site1_normal_mot_HHH_b1_00999_000000080_0001_41_55_H_._HHH_b2_01363_af2_0001_0000100001_0000002_0 (protein)
chain: SSSSSSEEVEEEVERLLEEAKEIEDPEEAMRVLLEALQIALRNNNKELLQLVWRIIKELGSSSSS
B18: il10ra_site1_normal_mot_HHH_b2_03220_af2_000000223_0001_23_40_H_._HHH_b1_01843_af2_0001_0000200015_0000002_0 (protein)
chain: SSSSSSSEAEEVWRLLREALHIDDEEEVQELLEEAKRLAEELNSEVLRIVIEFLERDLSSSSSSS
B19: il10ra_site1_sap_13_mot_HHH_b2_04993_000000082_0001_43_55_H_._0a28df53656836c8faf163f96bad2529_0001_1_af2_0001_0000100004_0000002_0_0001_af2pred_0001 (protein)
chain: SSSSDEEEERLEELLEEVEELLRQGDPEEAARLLFEVAKLAAELNDDEILKLVQELVHLLFSSSS
B20: il10ra_site1_normal_mot_HHH_b2_00475_000000107_0001_44_57_H_._HHH_b1_04904_0002_0000200015_0000002_0 (protein)
chain: SSSSDIIEVLYRLQHAVAKGDEEEIEELLEELEELLKKASEEERKYIEILLHFARAQLELLSSSS
B21: il10ra_site1_normal_mot_HHH_b2_02337_000000026_0001_38_52_H_._HHH_b1_01890_af2_0001_0000100004_0000001_1 (protein)
chain: SSSSDEEEKAEELIREAEELAENGNPEEAARVAQEALRLILELGDEEALQLLWEAVRRLARSSSS
B22: il10ra_site1_sap_21_mot_HHH_b1_06914_000000280_0001_1_18_H_._HHH_b2_08153_0001_0000400035_0000001_0_0001 (protein)
chain: SSSSSREELREEVEEVIEELEEKNDTKLLHRLMELYKRAAELGDEELVREIFEVLLRIVQKSSSS
B23: il10ra_site1_normal_mot_HHH_b1_01821_000000158_0001_23_39_H_._HHH_b1_01350_af2_0001_0000300008_0000001_0 (protein)
chain: SSSSSSDEEREEAEELLEEAKHVEDPERFIELILEAVRLALRSGDEELLQEIWELFKRKSSSSSS

target: il10ra, Q13651; assay: yeast display titration
Sequence (Q13651 whole entry): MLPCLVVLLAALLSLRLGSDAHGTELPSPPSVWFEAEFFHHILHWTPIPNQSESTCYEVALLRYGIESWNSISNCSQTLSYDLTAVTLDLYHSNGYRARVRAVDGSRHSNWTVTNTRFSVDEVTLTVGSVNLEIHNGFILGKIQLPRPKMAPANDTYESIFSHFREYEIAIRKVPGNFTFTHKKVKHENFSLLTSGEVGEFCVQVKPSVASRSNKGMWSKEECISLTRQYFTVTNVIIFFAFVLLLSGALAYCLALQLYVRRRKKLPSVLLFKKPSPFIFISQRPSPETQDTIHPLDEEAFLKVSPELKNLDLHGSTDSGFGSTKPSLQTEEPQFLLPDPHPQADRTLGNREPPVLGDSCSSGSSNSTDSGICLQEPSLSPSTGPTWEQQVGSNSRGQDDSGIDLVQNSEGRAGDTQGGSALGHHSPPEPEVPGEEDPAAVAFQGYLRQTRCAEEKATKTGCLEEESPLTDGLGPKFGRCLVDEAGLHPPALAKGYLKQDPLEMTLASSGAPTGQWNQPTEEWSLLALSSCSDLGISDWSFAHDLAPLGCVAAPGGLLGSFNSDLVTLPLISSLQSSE

Apparent Kd, inactive:
B1 no binding seen
B2 no binding seen
B3 no binding seen
B4 no binding seen
B5 no binding seen
B6 no binding seen
B7 no binding seen
B8 no binding seen
B9 no binding seen
B10 no binding seen
B11 no binding seen
B12 no binding seen
B13 no binding seen
B14 no binding seen
B15 no binding seen
B16 no binding seen
B17 no binding seen
B18 no binding seen
B19 no binding seen
B20 no binding seen
B21 no binding seen
B22 no binding seen
B23 no binding seen
